A short description of test [1]: A CellTox Green Cytotoxicity Assay to monitor cytotoxicity in HEK293 cells - 32 hour (AID 1224881). Also: nearly all actives have a fitted effect of over 40% in size. An outline of the steps:
(§1)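 Read-out: fluorescence of a cell-impermeant cyanine dye staining DNA of dead cells, proportional to cytotoxicity. HEK293, 600 cells/well with reagent, compound (23 nL DMSO) added after 5 h; reads at 0, 8, 16, 24, 32, 40 h.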

Test [2] in a line: A CellTox Green Cytotoxicity Assay to monitor cytotoxicity in HepG2 cells - 0 hour (AID 1224882). Also: nearly all actives have a fitted effect of over 35% in size. The method, boiled down:
(§2)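 HepG2, 600 cells/well premixed w/ CellTox Green; 5 h settle, 37 C/5% CO2; pintool cpd add (DMSO); 37 C, 40 h; fluorescence read at 0, 8, 16, 24, 32, 40 h.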

A short description of test [3]: A CellTox Green Cytotoxicity Assay to monitor cytotoxicity in HepG2 cells - 32 hour (AID 1224883). Also: nearly all actives have a fitted effect of over 50% in size. Also: potency is read from the fitted curve at half-maximal effect. The method, boiled down:
as §2

A short description of test [4]: A CellTox Green Cytotoxicity Assay to monitor cytotoxicity in HEK293 cells - 8 hour (AID 1224884). Also: nearly all actives have a fitted effect of over 35% in size. The method, boiled down:
as §1

Test [5] is described as follows: qHTS RealTime-Glo MT Cell Viability Assay in HepG2 cells - 16 hour (AID 1224885). Also: nearly all actives have a fitted effect of over 50% in size. The method, boiled down:
(§3)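 Viability was tracked continuously by NanoLuc luminescence from prosubstrate reduced by living HepG2 cells, at successive time points over 40 h of compound exposure. Cells with reagent were preincubated 5 h at 37 °C before compound addition.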

Test [6] is described as follows: qHTS RealTime-Glo MT Cell Viability Assay in HEK293 cells - 24 hour (AID 1224886). Also: nearly all actives have a fitted effect of over 50% in size. Also: potency is read from the fitted curve at half-maximal effect. An outline of the steps: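 Viability tracked continuously by luminescence as live cells reduce a prosubstrate for NanoLuc; HEK293 cells preincubated 5 h, compound-treated at 37 C, and read at 0, 8, 16, 24, 32 and 40 h.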
(qHTS replaces the single test concentration by a dilution series.)

The nature of test [7]: qHTS RealTime-Glo MT Cell Viability Assay in HEK293 cells - 8 hour (AID 1224887). Also: nearly all actives have a fitted effect of over 50% in size. Also: potency is read from the fitted curve at half-maximal effect. An outline of the steps: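 Luminescence readout at each listed time point; HEK293, 600 cells/well, RealTime-Glo MT reagent added with cells; compounds pinned (23 nL in DMSO) after 5 h at 37 C; continuous culture at 37 C.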
Test [8] is described as follows: A CellTox Green Cytotoxicity Assay to monitor cytotoxicity in HEK293 cells - 16 hour (AID 1224888). Also: nearly all actives have a fitted effect of over 35% in size. The method, boiled down:
as §1

Test [9] is described as follows: qHTS RealTime-Glo MT Cell Viability Assay in HepG2 cells - 0 hour (AID 1224889). Also: nearly all actives have a fitted effect of over 50% in size. An outline of the steps:
as §3

A short description of test [10]: A CellTox Green Cytotoxicity Assay to monitor cytotoxicity in HepG2 cells - 8 hour (AID 1224890). Also: nearly all actives have a fitted effect of over 45% in size. An outline of the steps: as §2
Test [11] in a line: qHTS assay to identify small molecule antagonists of the androgen receptor (AR) signaling pathway using the MDA cell line in the presence of 0.5 nM R1881 - cell viability counter screen (AID 1259242). Also: nearly all actives have a fitted effect of over 45% in size. An outline of the steps: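 Live-cell protease fluorescence, CellTiter-Fluor, 30 min at 37C. Cells: MDA-kb2, 3,000/well, preincubated 5 hr. Compounds plus 0.5 nM R1881 final, 16 hr, 37C, 0% CO2.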

The target in test [12] is Estrogen receptor (Homo sapiens) (UniProt P03372). The test can be described thus: qHTS assay to identify small molecule antagonists of the estrogen receptor alpha (ER-alpha) signaling pathway using the BG1 cell line in the presence of 0.1 nM 17-beta-estradiol (AID 1259244). Also: nearly all actives have a fitted effect of over 50% in size. The method, boiled down: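 Luminescence after ONE-Glo (30 min, room temperature) measured ERE-luciferase activity in VM7Luc4E2 cells treated 22 h with compound and 0.1 nM final 17beta-estradiol as stimulator.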
Estrogen receptor (Homo sapiens), sequence (P03372 whole entry, looked up): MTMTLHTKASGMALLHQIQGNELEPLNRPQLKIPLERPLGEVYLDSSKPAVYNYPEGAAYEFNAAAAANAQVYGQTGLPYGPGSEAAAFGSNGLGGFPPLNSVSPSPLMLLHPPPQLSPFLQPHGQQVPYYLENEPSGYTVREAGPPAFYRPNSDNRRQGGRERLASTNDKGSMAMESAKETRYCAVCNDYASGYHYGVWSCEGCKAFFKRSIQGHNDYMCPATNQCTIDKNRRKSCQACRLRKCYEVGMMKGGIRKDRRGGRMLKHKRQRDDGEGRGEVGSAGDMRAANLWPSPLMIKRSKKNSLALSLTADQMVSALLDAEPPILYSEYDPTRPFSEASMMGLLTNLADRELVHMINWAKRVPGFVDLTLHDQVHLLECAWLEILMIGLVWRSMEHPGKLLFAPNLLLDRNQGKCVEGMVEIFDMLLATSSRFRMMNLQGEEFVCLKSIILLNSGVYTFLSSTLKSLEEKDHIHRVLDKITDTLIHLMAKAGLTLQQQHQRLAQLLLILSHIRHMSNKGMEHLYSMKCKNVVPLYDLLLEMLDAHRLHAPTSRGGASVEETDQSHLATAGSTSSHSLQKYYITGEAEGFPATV

Test [13] is described as follows: qHTS assay to identify small molecule phospholipidosis (PLD) inducers (AID 1259344; active = well fitted curve in the direction sought with a large enough effect; an effect the other way counts as inactive or inconclusive). The method, boiled down: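 After 4 h attachment on collagen I, HepG2 cells were dosed with compound alongside LipidTOX Red, kept 24 h at 37 C, fixed, and imaged for lamellar phospholipid pits.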
Test [14] in a line: qHTS assay to identify small molecule HDAC inhibitors (AID 1259364).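 Also: wild-type HCT-116 cells with endogenous class I/II HDAC activity; top concentration of the series differs between compounds; nearly all actives have a fitted effect of over 45% in size.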 The method, boiled down: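 HCT-116 (wild type), 1,500 cells/well, overnight; compound 2 hr 37C 5% CO2; HDAC-Glo I/II reagent 30 min RT; luminescence readout.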
Test [15] in a line: qHTS assay to identify small molecule HDAC inhibitors - cell viability counter screen (AID 1259365). An outline of the steps: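 Wild-type HCT-116 cells, 1,500/well, cultured overnight, then compound-treated 2 h at 37 C. Viability measured as ATP luminescence with CellTiter-Glo after 30 min at room temperature.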
Test [16] can be described thus: qHTS assay to identify small molecule agonists of the sonic hedgehog signaling (Shh) pathway - cell viability counter screen (AID 1259366). Also: nearly all actives have a fitted effect of over 50% in size. An outline of the steps: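 NIH/3T3-derived Gli1-Luc reporter cells, 2,000 per well, received compound after 4 h and were treated about 23 h at 37C. Viability measured in the same wells by CellTiter-Fluor fluorescence after 1 h.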

The nature of test [17]: qHTS assay to identify small molecule antagonists of the sonic hedgehog signaling (Shh) pathway - cell viability counter screen (AID 1259367). Also: nearly all actives have a fitted effect of over 55% in size. An outline of the steps: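 Conditioned medium drove Shh signaling in 3T3 Gli1-Luc cells exposed to compounds at 37C and 5% CO2. Viability was determined from CellTiter-Fluor fluorescence, with reagent incubated 1 hr after 23 hr of treatment.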

Test [18] can be described thus: qHTS assay to identify small molecule agonists of the sonic hedgehog signaling (Shh) pathway (AID 1259368; calls by dose curve;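 also: NIH/3T3-derived 3T3Gli1-Luc cells carrying a stable Gli1-driven firefly luciferase reporter; series mostly up to about 92 µM; nearly all actives have a fitted effect of over 15% in size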). The method, boiled down: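 Read-out: firefly luciferase luminescence from a Gli1 response element reporter stably integrated in NIH/3T3-derived 3T3Gli1-Luc cells, measured 30 min at room temperature after reagent addition. Compound exposure lasted 24 hr at 37 C, 5% CO2.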

Test [19] in a line: qHTS assay to identify small molecule antagonists of the estrogen receptor alpha (ER-alpha) signaling pathway using the BG1 cell line in the presence of 0.1 nM 17-beta-estradiol - cell viability counter screen (AID 1259241). Also: nearly all actives have a fitted effect of over 40% in size. An outline of the steps:
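VM7Luc4E2 cells (endogenous full-length ER-alpha, 4xERE-luciferase), cultured 5 days in charcoal-stripped serum, exposed to compounds with 0.1 nM 17beta-estradiol (final) for 22 hr at 37C. Viability read in same wells as live-cell protease fluorescence after 30 min.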

Test [20] addresses Androgen receptor (Homo sapiens) (UniProt P10275). The experiment in a line: qHTS assay to identify small molecule antagonists of the androgen receptor (AR) signaling pathway using the MDA cell line in the presence of 0.5 nM R1881 (AID 1259243). Also: nearly all actives have a fitted effect of over 50% in size. The method, boiled down: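 MDA-kb2, MMTV-luc (AR/GR elements); 3,000 cells/well; cpd + 0.5 nM R1881 final; 16 hr 37C, 0% CO2; ONE-Glo 30 min RT; luminescence.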

Structures are written as SMILES. Inconclusive results are not listed. The source made the active and inactive calls. Unless noted, calls follow the shape of the dose curve; as a rule, active = well fitted curve in the direction sought with a large enough effect in the repeat runs; inconclusive = weak or mixed curves; inactive = no such curve, though single readings can be large; an effect the other way counts as inactive or inconclusive.

Androgen receptor (Homo sapiens), sequence (P10275 whole entry, looked up): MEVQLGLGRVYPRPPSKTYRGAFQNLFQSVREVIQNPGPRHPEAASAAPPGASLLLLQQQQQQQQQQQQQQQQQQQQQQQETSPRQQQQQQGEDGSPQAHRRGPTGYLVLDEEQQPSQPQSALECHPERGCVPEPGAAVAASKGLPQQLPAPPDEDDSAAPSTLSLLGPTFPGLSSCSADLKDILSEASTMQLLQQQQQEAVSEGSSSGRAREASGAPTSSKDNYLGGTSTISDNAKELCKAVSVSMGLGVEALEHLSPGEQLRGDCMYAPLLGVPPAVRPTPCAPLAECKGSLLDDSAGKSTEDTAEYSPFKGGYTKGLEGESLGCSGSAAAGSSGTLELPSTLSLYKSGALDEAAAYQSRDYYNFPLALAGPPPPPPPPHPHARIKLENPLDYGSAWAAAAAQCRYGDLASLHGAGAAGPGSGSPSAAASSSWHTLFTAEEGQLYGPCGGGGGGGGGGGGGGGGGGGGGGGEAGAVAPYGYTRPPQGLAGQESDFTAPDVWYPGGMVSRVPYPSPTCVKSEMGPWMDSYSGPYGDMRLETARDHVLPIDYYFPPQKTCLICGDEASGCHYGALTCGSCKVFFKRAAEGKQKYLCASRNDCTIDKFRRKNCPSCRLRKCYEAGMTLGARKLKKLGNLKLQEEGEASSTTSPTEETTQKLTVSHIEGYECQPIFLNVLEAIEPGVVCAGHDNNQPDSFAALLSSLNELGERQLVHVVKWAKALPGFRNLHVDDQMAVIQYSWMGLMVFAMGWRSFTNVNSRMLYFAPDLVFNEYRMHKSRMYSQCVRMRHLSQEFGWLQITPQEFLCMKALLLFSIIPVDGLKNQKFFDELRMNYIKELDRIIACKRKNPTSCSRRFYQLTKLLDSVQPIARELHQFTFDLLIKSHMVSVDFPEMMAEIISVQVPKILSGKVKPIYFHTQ

On to `C[C@]1(Cn2ccnn2)[C@H](C(=O)O)N2C(=O)C[C@H]2S1(=O)=O`, for which the Potency entry in [1], in test [2], in [3], in test [4], in test [5] and in test [6] was “inactive” in each case. The Potency result in test [7], in [8], in [9], in test [10], in [11] and in test [12] was “inactive” in each case. Further, the Potency entry in test [13], in [14], in test [15], in test [16], in [17] and in test [18] was “inactive” throughout.

`O=C(CCCN1CC=C(n2c(=O)[nH]c3ccccc32)CC1)c1ccc(F)cc1`: the Potency entry in test [1], in test [2], in test [3], in test [4], in [5] and in test [8] was “inactive” in each case. Also, the Potency entry in [10], in [19], in [11], in test [13], in test [14] and in [15] was “inactive” in each case. Further, the Potency entry in test [16], in test [17] and in [18] was “inactive” in each case. Besides, the Potency was 10.7 µM (active) in [6] and 16.9 µM (active) in [7].

For the compound `CN1C(=O)OC(C)(C)C1=O`, the Potency result in test [1], in test [2], in [3], in test [4], in test [5] and in test [6] was “inactive” each time. Further, the Potency entry in test [7], in test [8], in [9], in test [10], in [19] and in test [12] was “inactive” throughout. The Potency result in test [13], in test [15], in test [16] and in test [17] was “inactive” in each case.

Consider `CN(C)CCC=C1c2ccccc2C=Cc2ccccc21`, for which the Potency result in test [1], in test [2], in test [4], in [5], in test [6] and in test [7] was “inactive” in each case. In addition, the Potency result in test [8], in test [10], in test [11], in test [12], in test [14] and in test [15] was “inactive” in each case. For the same compound, the Potency result in test [16], in test [17] and in [18] was “inactive” each time. Further, the Potency in test [3] was 23.9 µM (active).

As to `O=C1NC(=O)c2cc([N+](=O)[O-])ccc21`, the Potency result in test [1], in test [2], in test [3], in test [4], in test [5] and in test [6] was “inactive” throughout. For the same compound, the Potency result in test [7], in test [9], in test [10], in [19], in test [11] and in test [20] was “inactive” in each case. In addition, the Potency result in [12], in test [14], in [15], in [16], in test [17] and in test [18] was “inactive” in each case.

Consider `Cc1cc(C)cc(N)c1`, for which the Potency entry in [1], in [2], in [3], in [4], in [5] and in test [6] was “inactive” throughout. The Potency entry in test [7], in [8], in [9], in [19], in [11] and in test [20] was “inactive” throughout. Moreover, the Potency entry in test [12], in test [15], in test [16], in test [17] and in test [18] was “inactive” throughout.

Regarding `C[C@H]1C[C@H](O)c2ccsc2S1(=O)=O`, the Potency result in test [1], in [2], in test [3], in test [4], in [5] and in test [6] was “inactive” throughout. Moreover, the Potency entry in [7], in test [8], in test [9], in [10], in [19] and in [20] was “inactive” in each case. Besides, the Potency result in [12], in test [14], in test [15], in test [16], in test [17] and in [18] was “inactive” throughout.

Source of the values: PubChem BioAssay (Tox21).
